Jurkat NFkB inh: inhibitors of the PMA/ionomycin-induced NF-kB reporter in Jurkat cells. inhibition, % at 4 µM. PMA/ionomycin-induced NF-kB luciferase reporter, luminescence. AID 435003. 330,000 compounds, 0.53% hits; in the data active = inhibition above about 50%
Beta cell apopt: blocks beta cell apoptosis; 300,000 compounds, 0.8% hits; INS-1E cytokine-induced death, ATP luminescence, 48 h; percent of positive-control rescue, neutral wells zero; protection from apoptosis, % (concentration not given with the values); AID 435005;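 active = Every replicate reaches about 75%, or at least half do and their mean reaches it too, limit read from the data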;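 note: 0% = cytokine-treated negative control wells and 100% = positive control rescue; higher means more ATP so stronger rescue from cytokine killing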
697 NFkB inh: lowers PMA/ionomycin-induced NF-kB signal in 697 B cells; inhibition, % at 4 µM; AID 435022; 330,000 compounds, 0.33% hits; 697 B-cell NF-kB luciferase reporter, 16 h; in the data active = inhibition above about 35%
Gli-Sufu block: blocks Gli-Sufu signaling in a luciferase reporter; Sufu-KO-LIGHT fibroblasts, Gli luciferase reporter luminescence; AID 588413; 340,000 compounds, 0.74% hits; inhibition, % at 5 µM;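 active = inhibition above about 55%, limit read from the data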;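 note: 0% = DMSO-treated cells and 100% = wells with medium but no cells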
An asterisk follows results filed as active; nt = no result given. Compounds with a hit are over-represented: about 1.8% of the library has one in this group of screens.

SMILES	Jurkat NFkB inh	Beta cell apopt	697 NFkB inh	Gli-Sufu block
COc1ccc(C(=O)Oc2cc(/C=N/NS(=O)(=O)c3ccccc3)ccc2OC)cc1	-12	-1	-17	1
CCC(CO)Oc1cc(NCc2ccc(C)c(C)c2)c2ncn(C(C)C)c2c1 (configuration not stated)	-3	101*	-4	6
COc1ccc(C(=O)NCCNC(=O)c2cnccn2)cc1OC	-20	1	-6	0
COCCn1c(=O)[nH]c2cc(C(=O)N3CCN(c4ccc(OC)cc4)CC3)ccc2c1=O	-21	0	-14	-7
O=c1cc(C(F)(F)F)nc(SCc2cccc3ccccc23)[nH]1	8	-2	1	4
CCCC(=O)NC(c1ccc(OC)c(OC)c1)c1cc(Cl)c2cccnc2c1O (configuration not stated)	-8	91*	-14	34
Nc1nc(N2CCN(Cc3ccccc3)CC2)n[nH]1	10	nt	9	24
COc1ccc(C(=O)N(C)C2CCCCC2)cc1OC1CCN(C(C)C)CC1	-6	nt	-1	23
COc1ccc(-c2cc(C(=O)N3CCCC3)c3ccccc3n2)cc1	-7	-5	-25	-23
Cc1cccc(Oc2cc(NC(=O)Cn3cnc([N+](=O)[O-])n3)cc([N+](=O)[O-])c2)c1	nt	-2	nt	8
CCOc1ccc(C(=O)N2CCc3ccccc32)cc1	-66	4	-78	-67
CC1CCC(C(C)C)C(OC(=O)C[n+]2cc(-c3ccc(Cl)cc3)n3c2CCCCC3)C1 (configuration not stated)	24	106*	-22	65*
Oc1ccccc1C(Nc1nccs1)c1ccc2cccnc2c1O (configuration not stated)	8	87*	-45	8
O=C(NNC(=S)Nc1ccccc1C(F)(F)F)c1cccnc1	5	-2	5	-1
O=C(NCc1cc(C(F)(F)F)ccc1F)C1CCC(=O)N(C2CC2)C1 (configuration not stated)	2	-5	10	-11
Cc1nnc2sc(-c3cccc(NC(=O)c4cccnc4)c3)nn12	8	10	11	10
COc1ccc(C(=O)N/N=C(\C)CC(=O)N2CCN(C=O)CC2)cc1	4	-1	3	4
COc1ccc(/C(C)=N/Nc2nc(C)cc(-c3ccccc3)n2)cc1	-10	83*	-27	9
COc1ccccc1/C=C1\SC(=O)N(CCC(=O)NCCCn2ccnc2)C1=O	-17	125*	28	-5
O=C(O)c1ccc(N/N=C/C(Br)=C/c2ccccc2)cc1	-60	0	-182	-112
CCN(CC)CCN1c2ccccc2Sc2ccccc21	14	1	13	10
Oc1ccc(Br)cc1-c1cc(-c2ccc(Cl)cc2)n[nH]1	-32	92*	-58	-1
COc1ccc2c(c1)C(=O)[C@H](O)[C@@H](c1ccc(OC)c(Br)c1)O2	-22	109*	0	10
CC(=O)NC(c1ccco1)c1ccc2cccnc2c1O (configuration not stated)	21	90*	-4	-10
CCc1ccc(S(=O)(=O)/N=C2/C=C(Sc3ncn[nH]3)C(=O)c3ccccc32)cc1	nt	127*	nt	1
SMILES	Jurkat NFkB inh	Beta cell apopt	697 NFkB inh	Gli-Sufu block
COc1ccc(-c2c([C@H]3[C@H]4C=CC[C@@H](C)[C@@H]4C(=O)N3Cc3ccccc3)ccc3ccccc23)cc1	27	107*	24	0
Cc1cccc(C(=O)Oc2ccccc2/C=N/NC(=O)c2ccc(NC(=O)C(C)(C)C)cc2)c1	-5	19	18	10
CC1OC(CC(=O)O)CC2=C1C(=O)c1c(O)cccc1C2=O (configuration not stated)	nt	nt	nt	91*
O=[N+]([O-])c1cc(C(F)(F)F)ccc1NCCCCNS(=O)(=O)c1ccc(Cl)cc1	-12	88*	11	18
O=C(NC1=C(Nc2ccc(F)cc2)C(=O)c2ccccc2C1=O)c1ccc(Cl)cc1	-6	87*	0	-2
CCN(CC)c1ccc(/C=N/N(c2ccccc2)c2ccccc2)c(O)c1	19	95*	-12	3
Cc1nnc(-c2ccccc2)c(=O)n1/N=C/c1c(O)ccc2ccccc12	10	88*	-31	91*
COc1ccc(C(=O)NC2CCN(CC(=O)NCc3ccccc3)CC2)cc1	7	-1	-7	4
O=C(COC(=O)c1ccc(O)cc1)c1ccc2c(c1)OCCO2	-80	nt	-82	-82
O=S(=O)(c1cccs1)N1CCN(CC(O)COc2cc(Cl)ccc2Cl)CC1 (configuration not stated)	19	83*	-9	40
Cc1nc2nc(-c3ccc(Cl)cc3)cn2nc1C	-126	nt	-171	-103
Nc1nnc(Cc2c[nH]c3ccccc23)s1	-15	-6	-8	6
COc1ccccc1N1CCN(C2CC(=O)N(c3ccc(F)cc3)C2=O)CC1 (configuration not stated)	9	-3	-1	5
Cc1occc(=O)c1OC(=O)Nc1ccc(Cl)c(Cl)c1	nt	106*	nt	-7
Cc1ccc(C)c(OC(=O)c2cccnc2)c1	3	4	11	-11
Cc1cc2oc(=O)cc(CN3CCOCC3)c2cc1Cl	9	7	-12	9
Cc1ccc2cc(/C=N/NC(=O)c3ccccc3[N+](=O)[O-])c(Cl)nc2c1	-17	nt	11	3
COc1ccc(CCN2CC(C(=O)NC3CCOCC3)CCC2=O)cc1 (configuration not stated)	12	-3	8	5
COc1ccc(N2C(=O)CC(C)(C)CC2=O)cc1OC	1	-2	0	1
Cc1cc(C)n(-c2nc(NCCN(C)C)c3c4c(sc3n2)CCCC4)n1	28	112*	-11	9
Cc1ccc2[nH]c(=O)c(C3C(C#N)=C(N)Oc4c3ccc3cccnc43)cc2c1 (configuration not stated)	-15	91*	-15	19
COc1cccc(-c2nc(-c3ccc(NC(=O)c4cccnc4)cc3)no2)c1	-26	114*	-72	-19
O=C(CC1CC2CCC1C2)NCCc1ccc(Cl)cc1 (configuration not stated)	-5	85*	0	9
CCN(c1ccccc1)S(=O)(=O)c1ccc(Cl)c(NC(=O)CN2CCCCCC2)c1	-11	104*	-20	7
CC(Oc1ccc(Br)cc1)c1nc2c3ccccc3nc(=S)n2[nH]1 (configuration not stated)	8	99*	-17	0
CCCC1(c2ccccc2)NC(=O)N(CC(=O)Nc2cc(C)ccc2OC)C1=O (configuration not stated)	-9	93*	10	-8
COc1ccc(OC)c(/C=N/n2c(COc3ccccc3)n[nH]c2=S)c1	2	7	-8	-2
O=[N+]([O-])c1ccc(N2CCN(Cc3cccc([N+](=O)[O-])c3)CC2)cc1	42	-8	-7	34

Bioassay records (PubChem BioAssay)
